This note sets out measurements from ChEMBL document CHEMBL3433997, “St. Jude Leishmania screening dataset” (2016).

Type in all cases: functional
Assay [1] addresses Solute carrier family 2, facilitated glucose transporter member 1 (Homo sapiens) (UniProt P11166). The experiment in a line: ST_JUDE_LEISH: Cytotoxicity at 2uM final concentration against transgenic Leishmania Mexicana promastigotes LmGLUT1 that are glucose transport deficient and complemented with the human glucose transporter GLUT1. Activity is measured by DNA content using SYBR green in vitro.

The target of assay [2] is Hexose transporter 1 (Plasmodium falciparum) (UniProt O97467). Kind of assay: ST_JUDE_LEISH: Cytotoxicity at 2uM final concentration against transgenic Leishmania Mexicana promastigotes LmPfHT that are glucose transport deficient and complemented with the Plasmodium falciparum hexose transporter. Activity is measured by DNA content using SYBR green in vitro.
The target in assay [3] is Glucose transporter (Leishmania mexicana) (UniProt O61059). Kind of assay: ST_JUDE_LEISH: Cytotoxicity at 2uM final concentration against transgenic Leishmania Mexicana promastigotes LmGT2 that are glucose transport deficient and complemented with the L. Mexicana glucose transporter 2. Activity is measured by DNA content using SYBR green in vitro.

Sequence of Solute carrier family 2, facilitated glucose transporter member 1 (Homo sapiens) (P11166 whole entry): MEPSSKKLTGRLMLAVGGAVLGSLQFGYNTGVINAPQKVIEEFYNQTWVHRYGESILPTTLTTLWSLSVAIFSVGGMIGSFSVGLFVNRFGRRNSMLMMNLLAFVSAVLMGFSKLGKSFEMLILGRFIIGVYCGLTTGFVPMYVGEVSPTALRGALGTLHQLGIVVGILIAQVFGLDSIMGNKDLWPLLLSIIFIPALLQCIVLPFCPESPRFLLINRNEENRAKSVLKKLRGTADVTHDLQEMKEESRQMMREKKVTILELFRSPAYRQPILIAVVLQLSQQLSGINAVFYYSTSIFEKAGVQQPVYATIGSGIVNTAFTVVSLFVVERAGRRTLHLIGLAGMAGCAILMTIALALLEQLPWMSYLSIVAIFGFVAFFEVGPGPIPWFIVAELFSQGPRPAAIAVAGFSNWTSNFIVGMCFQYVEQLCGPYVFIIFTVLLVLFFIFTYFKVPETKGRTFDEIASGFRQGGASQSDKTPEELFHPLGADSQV

Regarding `C=CCOc1ccc(C2C(C(=O)OC)=C(C)NC3=C2C(=O)c2ccccc23)cc1OC` (stereo unspecified), the results for the inhibition in assay [1], in assay [2] and in assay [3] were -0.61%, 4.51% and 1.15%, respectively.

`O=C(Nc1cccc(CN2CCCN(Cc3cccc(O)c3)CC2)c1)c1ccc(Cl)c(Cl)c1`: the inhibition was found to be 13.9% in assay [1], 12.1% in assay [2] and 13.8% in assay [3].

Take `FC(F)(F)c1cccc(CNCC2CCN(CC3CCCCC3)CC2)c1`: the inhibition in assay [1] was -0.93%; in assay [2] it was -0.13%; in assay [3] it was 0.34%.

For `CC(C)CC1c2[nH]c3ccccc3c2CCN1C(=O)CCc1ccccc1` (stereo unspecified), the inhibition in assay [1] turned out to be 5.53%; in assay [2], 5.28%; in assay [3] it was 4.41%.

For the molecule `COc1cc(Cc2cnc(N)nc2N)c2c(c1OC)OC(C)(C)C=C2`, the inhibition in assay [1] came to 4.17%; in assay [2] it was 5.13%; in assay [3] it was 4.87%.

`Cc1ccccc1C1CCN(C2CCC(NC(=O)C3=Cc4cc(Cl)ccc4OC3)CC2)CC1` (stereo unspecified): the inhibition is -3.31% in assay [1], 2.37% in assay [2] and 1.59% in assay [3].

With `Cc1ccccc1CNc1ccc2nc(N)nc(N)c2c1`, the inhibition in assay [1] is 1.01%; in assay [2], 2.12%; in assay [3] it was -0.21%.

Regarding `CC(C)(c1ccccc1)c1ccc(O)c(CN2CCOCC2)c1`, the values for the inhibition in assay [1], in assay [2] and in assay [3] were -0.49%, -1.3% and -0.41%, respectively.

On to `CC(C)CN1CCCN(Cc2cccc(NC(=O)c3ccc(Cl)c(Cl)c3)c2)CC1`, for which the inhibition in assay [1] is 10.4%; in assay [2], 10.2%; in assay [3], 4.5%.

With `CCN(CC)CCCC(C)N=c1cc(C=Cc2ccccc2Cl)[nH]c2cc(Cl)ccc12` (stereo unspecified), the inhibition turned out to be 3.06% in assay [1], 3.03% in assay [2] and 1.56% in assay [3].

On to `CCc1sc(N2CCN(C)CC2)nc1C(=O)NCCc1ccc(Cl)c(Cl)c1`, for which the inhibition in assay [1] was 4.62%; in assay [2], 3.9%; in assay [3] it was 3.6%.

Take `Nc1ncnc2c1ncn2C(CO)Cc1ccc(O)cc1` (stereo unspecified): the inhibition in assay [1] was determined as 9.32%; in assay [2] it was 6.45%; in assay [3], 8.36%.

In the case of `COc1ccc(Cl)cc1C(=O)Nc1ccc(-c2nc3ccccc3[nH]2)cc1`, the inhibition in assay [1] amounted to 4.93%; in assay [2] it was 3.29%; in assay [3], 1.35%.

Consider `O=C(NC1CCN(Cc2ccccc2)CC1)c1ccc(CNC2CCN(Cc3ccccc3)CC2)cc1`, for which the inhibition was 4.84% in assay [1], 3.94% in assay [2] and 4.42% in assay [3].

Turning to `CCCCCc1cnc2nc(N)nc(N)c2c1C`, the inhibition in assay [1] was determined as 13.6%; in assay [2] it was 13.5%; in assay [3], 12.4%.

For the molecule `Cc1cc(N(C)C)nc(Nc2ccc(NC(=O)c3ccccc3Cl)cc2)n1`, the inhibition was -1.66% in assay [1], 5.72% in assay [2] and -4.81% in assay [3].

As to `CC(=O)c1ccc(NC(=O)C2c3ccccc3C(=O)N(CC(C)C)C2c2cccs2)cc1` (stereo unspecified), the inhibition is -0.43% in assay [1], 0.9% in assay [2] and 0.34% in assay [3].

`COc1ccc(CNC2CCN(C)CC2)cc1-c1ccc(S(=O)(=O)NC2CCC2)c(C)c1`: the results for the inhibition in assay [1], in assay [2] and in assay [3] were 0%, -0.22% and -0.25%, respectively.

Consider `Cc1cc(=NN=Cc2cccc(Cl)c2)c2cc(F)ccc2[nH]1`, for which the values for the inhibition in assay [1], in assay [2] and in assay [3] were 5.23%, 5.15% and 4.84%, respectively.

Consider `O=C(Nc1ccc(N2CCNCC2)cc1)c1ccn2ncc(-c3cccc(Cl)c3)c2n1`, for which the inhibition in assay [1] amounted to 84.8%; in assay [2] it was 83.9%; in assay [3] it was 54.3%.

For the molecule `O=C(Nc1ccc(Cl)cc1)c1cccc(CN2CCCN(Cc3cccc(O)c3)CC2)c1`, the figures for the inhibition in assay [1], in assay [2] and in assay [3] were -0.2%, -0.04% and 0.01%, respectively.

For `O=C(/C=C/c1ccc(Cl)c(Cl)c1)N1CCC(CCCN2CCC(c3c[nH]c4ccccc34)CC2)CC1`, the figures for the inhibition in assay [1], in assay [2] and in assay [3] were 70.7%, 51.2% and -0.32%, respectively.

With `COc1ccccc1CCCON1C(=N)N=C(N)NC1(C)C`, the inhibition was 5.24% in assay [1], 5.03% in assay [2] and 4.51% in assay [3].

As to `COc1c(CNCCCCCCNCc2c(OC)c(OC)c3ccccc3c2OC)c(OC)c2ccccc2c1OC`, the inhibition in assay [1] came out at 67.6%; in assay [2], 11.8%; in assay [3], 56.7%.

With `COc1ccc(CNCC(C)(C)c2nc(-c3ccc(Cl)c(O)c3)c(-c3ccncc3)[nH]2)cc1`, the inhibition in assay [1] is 0.93%; in assay [2] it was 0.9%; in assay [3] it was -2.74%.

For the molecule `CN(C)c1cccc2c1nc(-c1ccco1)n2CC1CCCN1` (stereo unspecified), the inhibition is -1.97% in assay [1], -3.51% in assay [2] and -0.52% in assay [3].

In the case of `CCOC(=O)c1ccc(NC(=O)NNC(=O)c2ccc(CCN3CCC(c4nc(COCC(F)(F)F)c(-c5ccc(F)cc5)o4)CC3)cc2)cc1`, the inhibition in assay [1] worked out at 1.09%; in assay [2], 1.22%; in assay [3] it was 0.84%.

Take `O=C(NCCc1ccccc1)N(Cc1ccccc1-c1ccc(CNCCc2ccccc2)cc1)C1CCN(Cc2ccccc2)CC1`: the inhibition was determined as 7.2% in assay [1], 8.75% in assay [2] and 3.55% in assay [3].

Turning to `C=CC[C@H](C[C@H](O)[C@H](Cc1ccccc1)NC(=O)c1ccc(-c2cccnn2)cc1)C(=O)NC1CCCCC1`, the inhibition is -1.55% in assay [1], -0.85% in assay [2] and -1.31% in assay [3].

With `COc1cccc(Nc2nccc(-c3c(-c4cccc(NC(=O)c5c(F)cccc5F)c4)nn4ccccc34)n2)c1`, the inhibition amounted to 5% in assay [1], 13.3% in assay [2] and 5.92% in assay [3].

On to `N=c1cc(C=Cc2ccc(O)cc2)[nH]c2ccccc12`, for which the inhibition in assay [1] was 2.26%; in assay [2], 4.1%; in assay [3], 3.12%.

For the molecule `CSc1cccc(Nc2nc3ccc(S(=O)(=O)NCC(C)C)cc3n2C(C)C(C)C)c1` (stereo unspecified), the inhibition in assay [1] is 2.75%; in assay [2], 4.12%; in assay [3], 2.98%.

Consider `Cc1cccc2nc(-c3cccc(-c4ccc(NC(=O)C(C)CN5CCN(C)CC5)cc4)c3)[nH]c12` (stereo unspecified), for which the values for the inhibition in assay [1], in assay [2] and in assay [3] were 1.5%, 0.53% and 3.85%, respectively.

`Cc1ccc2nc(-c3ccc(C(=O)NCc4ccc(Cl)c(Cl)c4)cc3)[nH]c2c1C`: the inhibition in assay [1] was found to be 2.57%; in assay [2], 0.03%; in assay [3], 0.59%.

On to `Cc1[nH]c(C)c(-c2ccc(OCc3cc(C(F)(F)F)cc(C(F)(F)F)c3)nc2)c(=O)c1Br`, for which the inhibition in assay [1] amounted to 10.1%; in assay [2] it was 10.2%; in assay [3], 2.99%.

`CCCCCc1cc(O)c2c(c1)OC(C)(C)C=C2C1=CCN(Cc2ccsc2)CC1`: the values for the inhibition in assay [1], in assay [2] and in assay [3] were 2.33%, 2.79% and 2.52%, respectively.

For `FC(F)(F)c1ccc2[nH]c(-c3cccc(-c4cccc(CNCc5cnn(-c6ccccc6)n5)c4)c3)nc2c1`, the inhibition in assay [1] is 5.47%; in assay [2], 5.16%; in assay [3] it was 3.27%.
